From PubChem BioAssay
Compounds with a hit are over-represented: about 9.4% of the library has one in this group of screens.
IMPase cell inh – membrane-permeable compound that blocks inositol monophosphatase | CHO-M1 cells, IP1 accumulation, HTRF TR-FRET ratio | inhibition (IP1 accumulation), % at 46.1 µM | 120,000 tested, under 10 active | AID 901; active = well fitted curve in the direction sought with a large enough effect in the signal ratio, not every such curve was filed as active; inconclusive = small, poorly fitted or top-dose-only effect, or a change in a side signal; inactive = no such curve, though single readings can be large or run the other way; the % refers to the signal ratio;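 also: cells stimulated with carbachol in lithium chloride buffer; plate controls were DMSO basal wells for no effect and reference inhibitor wells for full effect; higher means more IMPase inhibition seen as more IP1 and lower FRET ratio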
Target sequence (P97697 whole entry, looked up): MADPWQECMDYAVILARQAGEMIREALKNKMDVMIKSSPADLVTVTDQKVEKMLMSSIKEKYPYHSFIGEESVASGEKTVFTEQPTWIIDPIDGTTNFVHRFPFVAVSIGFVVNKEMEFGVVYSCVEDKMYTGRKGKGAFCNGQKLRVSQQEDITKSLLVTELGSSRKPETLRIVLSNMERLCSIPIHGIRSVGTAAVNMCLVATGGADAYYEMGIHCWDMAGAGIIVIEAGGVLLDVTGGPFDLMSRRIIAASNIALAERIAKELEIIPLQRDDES
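Carbachol-driven Gq signalling in CHO-M1 cells (2000/well) generates IP1. Compounds that block IMPase raise IP1 and so reduce the FRET signal from Eu-anti-IP1 and d2-IP1 after a 10 min room-temperature lysis.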
HPGD block – blocks human HPGD enzyme activity | Potency, µM, without a hit: at the top dose activity change, negative = inhibition, most hits filed as inhibitors | AID 894 | P15428 | 150,000 tested, 4.3% active | purified HPGD, NADH fluorescence kinetic, PGE2 substrate; active = well fitted inhibition curve with a large enough effect, not every such curve was filed as active; inconclusive = small, poorly fitted or top-dose-only effect, or another doubt; inactive = no such curve, though single readings can be large or run the other way; also: potency is read from the fitted curve at half-maximal effect; % is scaled to controls: 0 for no effect and ±100 for the full control effect
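NADH formation kinetics: reaction with 30 uM PGE2 and 1 mM NAD+ (final), 20 nM enzyme, Tris-HCl pH 8 with Tween 20, after 15 min compound preincubation at room temperature. Fluorescence change, last versus first of five reads.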
HttQ103 aggreg – mutant huntingtin aggregation inhibition; PC12 HttQ103-GFP aggregates, Acumen cytometry, 40 h; Potency, µM (doses to about 46.1 µM), for the others: at the highest dose activity change, negative = inhibition, actives largely listed as inhibitors; 220,000 tested, 1.1% active; also: potency is read from the fitted curve at half-maximal effect; % is scaled to controls: 0 for no effect and ±100 for the full control effect; nearly all actives have a fitted effect of over 60% in size
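Read-out: GFP aggregate count by laser scanning cytometer (488 nm excitation, 500-530 nm emission, 1–25 µm objects >6 SD above background). Cells: PC12, inducible HTTex1-Q103-GFP, 100 nM tebufenozide; compounds titrated.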
HTT cytoprotect – protects HTT-Q103 PC12 cells, measured by ATP; 230,000 tested, 0.14% active; AID 1471; Potency, µM (doses to about 56.4 µM), inactives show cytoprotection (ATP increase), usual class: activators; PC12 HTT-Q103 induced, cytoprotection, ATP luminescence, 40 h; also: potency is read from the fitted curve at half-maximal effect; % of control where 0% means no effect; nearly all actives have a fitted effect of over 45% in size
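PC12 cells stably carrying ecdysone-inducible Htt exon 1 (Q103)–GFP were induced with 100 nM tebufenozide (final) alongside library compounds in a dose series. Cytoprotection was scored as retained ATP by ATPlite luminescence.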
ALDH1A1 block – blocks purified human ALDH1A1 activity | Potency, µM (series often up to 75.3 µM), inactives show at the top dose activity, negative = inhibition, actives largely listed as inhibitors | Purified ALDH1A1, NADH fluorescence, propionaldehyde substrate | AID 1030 | 220,000 tested, 7.3% active | P00352; active = well fitted inhibition curve with a large enough effect, not every such curve was filed as active; inconclusive = small, poorly fitted or top-dose-only effect, or another doubt; inactive = no such curve, though single readings can be large or run the other way;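 also: potency is read from the fitted curve at half-maximal effect; plate controls were no enzyme wells and a reference inhibitor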
Target sequence (P00352 whole entry, looked up): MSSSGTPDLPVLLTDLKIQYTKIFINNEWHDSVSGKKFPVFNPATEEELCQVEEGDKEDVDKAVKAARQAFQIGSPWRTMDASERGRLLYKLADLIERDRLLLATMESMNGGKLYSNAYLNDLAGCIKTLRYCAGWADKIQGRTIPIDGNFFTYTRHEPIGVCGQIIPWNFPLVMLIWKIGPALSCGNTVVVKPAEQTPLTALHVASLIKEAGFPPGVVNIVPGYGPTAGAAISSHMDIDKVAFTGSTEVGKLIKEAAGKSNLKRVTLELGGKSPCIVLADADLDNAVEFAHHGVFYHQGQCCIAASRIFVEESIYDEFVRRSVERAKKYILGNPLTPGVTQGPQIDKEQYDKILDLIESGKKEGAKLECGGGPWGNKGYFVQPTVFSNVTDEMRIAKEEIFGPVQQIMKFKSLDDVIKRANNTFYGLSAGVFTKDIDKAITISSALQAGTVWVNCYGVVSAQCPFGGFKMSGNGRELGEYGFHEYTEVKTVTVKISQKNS
IMPase Li inh – membrane-permeable IMPase blocker, potentiated with lithium; CHO-M1 cells, IP1 TR-FRET (IP-One), carbachol + lithium; Potency, µM (series often up to 59.4 µM), without a hit: at the highest dose activity, negative = IMPase inhibition, usual class: inhibitors; 210,000 tested, 0.35% active;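 also: IP1 builds up when IMPase is blocked and the TR-FRET signal falls; potency is read from the fitted curve at half-maximal effect; plate controls were basal vehicle for no effect and high inhibitor control for full effect; nearly all actives have a fitted effect of over 50% in size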
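Readout is a homogeneous TR-FRET IP1 immunoassay (Ex 320, Em 665 and 620), where raised cytosolic IP1 lowers signal. Cells were CHO-M1 treated 30 min at 37C with test compounds plus a little lithium; AC50 values came from Hill-equation fitting.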
The depositor's hits bear a star; ? = inconclusive; . = no result shown; ! = a repeat was not active; [ ] = dose if it differs, or a comment. Unless noted, calls follow the shape of the dose curve; as a rule, active = well fitted curve in the direction sought with a large enough effect; inconclusive = small, poorly fitted or top-dose-only effect, or another doubt; inactive = no such curve, though single readings can be large; an effect the other way counts as inactive or inconclusive.

SMILES | IMPase cell inh | HPGD block | HttQ103 aggreg | HTT cytoprotect | ALDH1A1 block | IMPase Li inh
CCN(CC)c1ncnc2c1ncn2[C@@H]1O[C@@H](COP(=O)(O)OP(=O)(O)C(Br)(Br)P(=O)(O)O)[C@H](O)[C@@H]1O | -3 | . | . | 2%[1.9 µM] | . | .
Nc1ccc(Br)cc1 | . | -11% | . | -21% | ? | 1%
Cc1cccc(C)c1O | . | -2% | . | -8% | ? | 3%
COc1ccc(Cn2c(O)c(C=NCCN3CCOCC3)c(=O)[nH]c2=O)cc1 | -23 | . | ? | -62% | ? | .
c1cc(OCC2CO2)cc(OCC2CO2)c1 (stereo not given) | . | -13% | . | -194% | ? | 16%
Clc1ccc(C(c2ccccc2Cl)C(Cl)(Cl)Cl)cc1 (stereo not given) | . | -6% | . | 12% | 22µM* | -2%
CCCCCCCCCCCCCC(=O)O[C@H]1[C@@H](C)[C@@]2(O)[C@@H](C=C(CO)C[C@]3(O)C(=O)C(C)=C[C@@H]23)C2C(C)(C)[C@]21OC(C)=O (stereo not given in full) | 0 | . | . | 12%[1.9 µM] | . | .
O=C1NC(=O)N(c2cccc(Cl)c2)C(=O)/C1=C\c1ccc(Sc2nc3ccccc3[nH]2)o1 | -20 | 7.9µM* | -10% | 4%[10 µM] | 22µM* | -4%
Cc1ccc2c(c1)CC1(CN2C)C(=O)NC(=O)N(c2cc(C)ccc2C)C1=O (stereo not given) | ? | -16% | -25% | -7% | 1.8µM* | -11%[38.3 µM]
Oc1ccc(Cl)cc1Cl | . | -10% | . | 3% | -5% | 24%
CCOC(=O)C(O)(c1ccc(N(CC)C(=O)OC)cc1)C(F)(F)F (stereo not given) | 3 | -13% | 1.6µM* | -2%[0.074 µM] | 3% | 24%[38.3 µM]
CCOP(=O)(OCC)C(c1ccccc1)N(C)C=O (stereo not given) | ? | . | -12% | -23% | 18µM* | .
CCOC(=O)c1c(/N=C/C2C(=O)NC(=O)NC2=O)sc2c1CCC2 | . | . | 2% | -9% | -6% | -2%
COc1cccc(CN2CCN(C(=O)COc3ccc4ccccc4c3)CC2)c1 | 5 | -7% | 4%[9.22 µM] | -20% | 25µM* | -19%[38.3 µM]
CN(C(=O)Cc1ccc(Cl)c(Cl)c1)[C@H](CN1CCCC1)c1ccccc1 | 2 | -7% | . | -53% | -1% | -3%
CN=C=S | . | -2% | . | -5% | ? | 5%
CN(C)C(=O)Cl | . | -8% | . | -46% | ? | -12%
CN1CCN(c2ccc([N+](=O)[O-])cc2Cl)CC1 | . | . | 1%[9.22 µM] | ? | -5% | 7%
O=c1[nH]c(=S)n(Cc2ccc(F)cc2)c(O)c1C=NCC1CCCO1 (stereo not given) | -10 | 28µM* | 14%[9.22 µM] | 4% | ? | 27%[38.3 µM]
CCC(=NCc1cccnc1)c1c(O)n(Cc2ccccc2)c(=O)[nH]c1=O | 8 | 16µM* | -1% | -16% | ? | 9%[38.3 µM]
C(=C/c1ccccc1)/CN1CCN(CCOC(c2ccccc2)c2ccccc2)CC1 | 18 | -9% | . | -11% | -11% | 36%
Cc1ccc(OCC(=O)N2CCN(Cc3ccc4c(c3)OCO4)CC2)cc1 | . | . | 11% | 0%[10 µM] | 25µM* | 12%
CCN1CCN(c2ccc(N)c(C)c2)CC1 | . | . | -1% | -26% | 2% | 13%
COc1ccc(N2CC(C(=O)NCc3ccco3)CC2=O)cc1 (stereo not given) | . | . | 17% | -6% | 25µM* | 6%
Cc1o[nH]c(=O)c1C[C@H](N)C(=O)O | 1 | 4% | . | 11% | -4% | 30%
SMILES | IMPase cell inh | HPGD block | HttQ103 aggreg | HTT cytoprotect | ALDH1A1 block | IMPase Li inh
CCCc1[nH][nH]c(=O)c1C(c1ccccc1)C(C#N)C#N (stereo not given) | 0 | ? | 6% | -14%[10 µM] | 22µM* | 22%[38.3 µM]
Nn1c(Cc2cccc3ccccc23)n[nH]c1=S | . | . | 9% | -33% | 22µM* | 2%
Clc1ccc(OCC#CCN2CCOCC2)cc1 | . | . | -10%[9.22 µM] | -18% | ? | 3%
CC1(C)N([O-])[N+](=O)C1(C)Br (stereo not given) | . | 32µM* | . | -29% | 11µM* | -2%
O=C1/C(=C\c2ccccc2)C[C@@]2(O)[C@H]3Cc4ccc(O)c5c4[C@@]2(CCN3CC2CC2)[C@@H]1O5 | 8 | -14% | . | -80% | -3% | 23%
C/C=C1\C[C@H](C)[C@](O)(CO)C(=O)OCC2=CCN3CC[C@@H](OC1=O)[C@@H]23 | . | . | . | -2% | . | .
COc1ccc(C=C2C(=O)N(C)C(=O)N(C)C2=O)cc1CSc1ccccn1 | 5 | 25µM* | -1% | -1% | 3.2µM* | 14%[38.3 µM]
Cc1ccccc1C(=O)NNC(=S)NC(=O)COc1ccccc1 | -4 | 25µM* | 4% | ? | 7.1µM* | 18%[38.3 µM]
COc1cc(-c2ccc(=O)[nH]n2)ccc1OC(F)F | 4 | 20µM*! | 6% | ? | -8% | 6%
CCOC(=O)N(CC)c1ccc(C(O)(C(=O)OCC)C(F)(F)F)cc1 (stereo not given) | 9 | -1% | -9% | -1% | 3% | 12%[38.3 µM]
COC(=O)C(O)(c1ccc(NC(=S)NC(=O)c2ccc(Cl)cc2Cl)c(C)c1)C(F)(F)F (stereo not given) | . | ? | -9% | 18%[10 µM] | ? | 10%
CC/C(=N\Nc1ccccc1)c1c(O)n(C)c(=O)n(C)c1=O | 3 | -9% | 14% | 6%[10 µM] | ? | 14%
c1ccc(NNc2ccccc2)cc1 | . | 4% | . | 0% | 10µM* | 7%
O=C1N[C@@]2(CN3CCC2CC3)C(=O)N1CN(Cc1ccccc1)c1ccccc1 | . | -12% | . | -1%[10 µM] | 15%[13.5 µM] | -7%
CCCCC(CC)COC(=O)c1ccccc1C(=O)OCC(CC)CCCC (stereo not given) | . | -7% | . | -13% | 22µM* | 12%
Cc1occc1C(=O)Nc1nnc(C(F)(F)F)s1 | 10 | -16% | 35µM* | -1% | 2% | 0%[38.3 µM]
CC(C)=CCCC(C)C1CC[C@@]2(C)C3=C(CC[C@@]12C)C1(C)CCC(O)C(C)(C)C1CC3 (stereo not given in full) | . | -9% | . | . | 28µM* | -8%
O=C1NC(=O)C(=Cc2ccc(N3CCN(C(=O)c4ccccc4)CC3)c([N+](=O)[O-])c2)C(=O)N1 | . | . | -2% | 23% | 11µM* | -4%
N[C@H](Cc1ccc(N(CCCl)CCCl)cc1)C(=O)O | 0 | . | . | -32%[1.9 µM] | . | .
CCn1c(O)c(C(=O)CC2NCCc3ccccc32)c(=O)n(CC)c1=S (stereo not given) | 5 | -14% | -4% | -42% | 1.3µM* | 24%[38.3 µM]
Cc1ccc(N=C=O)cc1N=C=O | . | -3% | . | 0% | -2% | 5%
Oc1cc2c(cc1O)[C@H]1c3ccccc3CN[C@H]1CC2 | -1 | 8.9µM* | . | -29% | ? | 2%
